Reference: PubChem BioAssay (NCI)
This is part of a sample that, as a whole, favours compounds with a hit. Of some 83,000 tested, about 20% had one in any assay.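 Single-dose data. Exposure time 48 hours. Values below 10 considered active.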 A number with no mark means an inactive call.

Test system: NCI-H23 lung
Test: NCI-60 one-dose screen, 48 h (100 = growth as untreated, 0 = no growth, -100 = all killed)
Conditions: 10 µM unless noted

Row | SMILES | growth [%]
1 | O=C(Nc1cccc(Cl)c1)Oc1c(Br)c(Br)c(Br)c(Br)c1Br | 91
2 | CN1CCN(Cc2ccc(NC(=O)c3cncc(C#Cc4cnccc4C(F)(F)F)c3)cc2C(F)(F)F)CC1 | 67.9
3 | CN(C)Cc1c(-c2ccccc2)[nH]c2ccccc12 | 88.7
4 | CCN(CC)CCCC(Nc1c2ccc(Cl)cc2nc2ccc(OC)cc12)c1ccc(Cl)cc1 (centres undefined) | 62.1
5 | O=C(CNCCO)Nc1ccc2ncnc(Nc3ccc(OCc4cccc(F)c4)c(Cl)c3)c2c1 | 98.9
6 | CSc1nnc2c(=O)n(C)c(=O)n(C)c2n1 | 108
7 | C=CCn1c(SCC(=O)Nc2ccc(C(=O)/C=C/c3cc(OC)c(OC)c(OC)c3)cc2)nnc1-c1cc(-c2ccc(S(C)(=O)=O)cc2)nc2ccccc12 | 85.6
8 | CCNC(=O)c1[nH]cc(-c2ccc(OC)cc2)c1-c1cc(OC)cc(OC)c1 | 91.9
9 | COc1ccc(/C=N/C2=C(C#N)C(c3ccccc3[N+](=O)[O-])c3ccc4ccccc4c3O2)cc1 (centres undefined) | 79
10 | COc1ccc(-c2nc(N/N=C/c3cccc(O)c3)nc(N3CCOCC3)c2C#N)cc1 | 99.5
11 | Cc1ccccc1-c1cc(Cc2ccc(F)cc2)c(=O)[nH]n1 | 98.3
12 | COC(=O)Nc1ccc(NC(=O)OC)cc1 | 97.6
13 | O=C1Nc2ccccc2/C1=N/c1nc(-c2ccc(Cl)cc2)cs1 | 75
14 | Clc1ccc(N2N=C(c3cccc(Nc4ccncc4)c3)CC2c2ccc(Br)cc2)cc1 (centres undefined) | 57.1
